# PubChem BioAssay
# Test: inhibitors of PAF-induced NFkB signaling in CF airway cells, dose response, cell-based, uHTS hits, panel, cytotoxicity readout (AID 624344)
# Conditions: CF bronchial epithelial cells, PAF-induced NFkB reporter inhibition, with PAF, run 2; at 79 µM (top of the series) unless noted
row,Compound,inhibition
1,COc1ccc(COC(=O)C2=C(C)NC(=O)NC2c2ccc(F)cc2)cc1 (stereo not given),105%
2,Cc1c(Cl)cccc1NC(=O)COC(=O)c1c2c(nc3ccccc13)CCN(Cc1ccccc1)C2,97.3%
3,N#Cc1ccsc1NC(=O)c1ccc(Cl)c([N+](=O)[O-])c1,101%
4,COc1cc(C(=O)Nc2nnc(-c3sccc3C)s2)cc(OC)c1OC,89.3%
5,COc1ccc(-c2csc3ncnc(NCCN4CCOCC4)c23)cc1,100%
6,CC1C(c2ccccc2)OCCN1C(=S)Nc1ccc(S(=O)(=O)N2CCCCC2)cc1 (stereo not given),106%
7,COc1cc(CCc2ccccc2)c(C(=O)O)c(O)c1C/C=C(/C)CCC=C(C)C,114%
8,CC(=O)Nc1ccc(-c2ccnc3c2CC(C(=O)NCc2ccccc2)O3)cc1 (stereo not given),-72.7%
9,CCc1cc2c(Sc3nc4ccccc4s3)ncnc2s1,98.3%
10,CC(=O)c1cccc(NC(=O)COC(=O)c2ccc(S(C)(=O)=O)c([N+](=O)[O-])c2)c1,93.4%
11,Cc1cc(N2C(=O)C(O)=C(C(=O)c3ccc(C)o3)C2c2cccc(Oc3ccccc3)c2)no1 (stereo not given),82.8%
12,COc1ccccc1[C@]1(C)ON(c2ccccc2C(F)(F)F)C1=O,109%
13,CCN1CCN(Cc2ccc(NC(=O)c3ccc(C)c(NC(=O)N4CCNC4=O)c3)cc2C(F)(F)F)CC1,119%
14,CC(=O)Nc1ccc(Nc2nc(-c3sc(NC(C)=O)nc3C)cs2)cc1,110%
15,Nc1ncc([N+](=O)[O-])c(N2CCCCCC2)n1,104%
16,COc1ccc(S(=O)(=O)c2c(O)c3ccc(C(=O)Nc4ccccc4Cl)cc3[nH]c2=O)cc1,106%
17,COc1ccc(Nc2nc(-c3cccs3)nc3ccccc23)cc1S(=O)(=O)N1CCOCC1,102%
18,O=C1NC(=S)N/C1=C/c1cccnc1,103%
19,Cn1cccc1C(=O)NC(=O)COC(=O)c1ccc(S(C)(=O)=O)c([N+](=O)[O-])c1,98.1%
20,Nc1cc2c(cc1Br)-c1ccccc1C2=NO,106%

row,Compound,inhibition
1,CCc1ccccc1NC(=O)CN(C)C(=O)Cn1ncc(Cl)c(Cl)c1=O,101%
2,CN(CCC#N)C(=O)COC(=O)c1ccccc1C(=O)c1ccc(Cl)c([N+](=O)[O-])c1,105%
3,CCN(CC)CCN(C(=O)CCS(=O)(=O)c1ccccc1)c1nc2c(C)cc(C)cc2s1,115%
4,CC(=C/c1ccccc1)/C=N/n1c(-c2ccncc2)n[nH]c1=S,103%
5,CCOc1ccc(CCN2C(=S)N([C@@H](CC(C)C)CN3CCCC3CN3C(=S)NC[C@@H]3CC(C)C)C[C@@H]2Cc2ccc(O)cc2)cc1 (stereo not given in full),93.9%
6,CCOC(=O)c1c(C)c2c(=O)[nH]cnc2n1-c1ccccc1,104%
7,COc1cc(C(=O)c2cc3c(cc2C)OCO3)cc(OC)c1OC,51.8%
8,COc1cccc(-c2ccc3ncnc(NCc4cccnc4)c3c2)c1,100%
9,CS(=O)(=O)Nc1cccc(-c2cc(NC=O)c3ncc(-c4ccc(F)cc4)n3c2)c1,88.3%
10,COc1ccc(S(=O)(=O)N2c3ccc(F)cc3CCC2C)cc1 (stereo not given),71.7%
11,O=C1OC(Nc2nc(-c3ccc(F)cc3)cs2)c2ccccc21 (stereo not given),113%
12,CCN1CCN(Cc2ccc(NC(=O)c3ccc(C)c(NC(=O)c4ccno4)c3)cc2C(F)(F)F)CC1,83.4%
13,CCOC(=O)Cc1nnc2c(Nc3ccc(Cl)cc3)nc3nonc3n12,101%
14,Nc1nccc(SCc2ccc(Cl)cc2Cl)n1,74.1%
15,COc1ccc(-c2cn[nH]c2-c2ccc(OCc3ccccc3)cc2O)cc1,114%
16,O=C(c1cncc(Br)c1)N1CCc2ccccc2C1,80.2%
17,CN(C)C=Nc1c(C(=O)c2ccccc2)sc2nccc(N(C)C)c12,105%
18,COc1cc(-c2cc(C(=O)Nc3ccc(S(=O)(=O)NCc4ccco4)cc3)c3ccccc3n2)cc(OC)c1OC,102%
19,CC(C)=CCc1c(O)cc(O)c2c1OC(c1ccc(O)cc1)CC2=O (stereo not given),108%
20,CCOc1ccc(C(C(=O)NC2CCCC2)N(C(=O)c2snc(C(N)=O)c2N)c2cccc(O)c2)cc1 (stereo not given),96.6%
